Measured values taken from PubChem BioAssay (NCATS).
Results filed as inconclusive are left out. Where a call stands in place of a potency, no number is given. Activity calls are given as the source filed them. Calls follow the shape of the dose curve; as a rule, active = well fitted curve in the direction sought with a large enough effect; inconclusive = small, poorly fitted or top-dose-only effect, or another doubt; inactive = no such curve, though single readings can be large; an effect the other way counts as inactive or inconclusive.

Tests used:
[1] = qHTS of pediatric cancer cell lines to identify multiple opportunities for drug repurposing: Primary screen for control Hh wild type fibroblast cells (AID 1347106);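 also: series mostly up to about 46 µM; a drop in luminescence marks cytotoxicity and a rise apparent proliferation; nearly all actives have a fitted effect of over 55% in size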
Procedure, shortened: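 Viability after 48 h compound treatment at 37C, 500-1,000 cells/well, read as ATP luminescence with CellTiter-Glo. Primary screens used 11-point (MIPE, 0.78 nM-46 µM) or 8-point (NPC, 0.59 nM-46 µM) final concentrations; follow-up screens used 11-point dilutions.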

[2] = qHTS of pediatric cancer cell lines to identify multiple opportunities for drug repurposing: Primary screen for Rh30 cells (AID 1347107); also: series mostly up to about 46 µM; nearly all actives have a fitted effect of over 75% in size
Procedure, shortened: (§1)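 Cells (500-1,000/well) in growth media were settled 5 h at 37 degrees C, then given compounds for 48 h. Viability was read as CellTiter-Glo luminescence. Primary runs used MIPE at 11 points (0.78 nM-46 µM) and NPC at 8 points (0.59 nM-46 µM); follow-ups used 11 points.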

[3] = qHTS of pediatric cancer cell lines to identify multiple opportunities for drug repurposing: Primary screen for Rh41 cells (AID 1347108); also: nearly all actives have a fitted effect of over 70% in size; also: potency is read from the fitted curve at half-maximal effect
Procedure, shortened: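 Cells plated at 500-1,000/well in growth medium, compounds added after 5 h. MIPE tested at 11 points (from 0.78 nM), NPC at 8 points (from 0.59 nM). CellTiter-Glo luminescence after 48 h; concentration-response curves from primary screen.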

[4] = qHTS of pediatric cancer cell lines to identify multiple opportunities for drug repurposing: Confirmatory screen for A673 cells (AID 1347110);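 also: cells exposed to compound for 48 h before the viability read; nearly all actives have a fitted effect of over 65% in size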; also: potency is read from the fitted curve at half-maximal effect
Procedure, shortened: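 qHTS titration format: primary MIPE 0.78 nM-46 µM (11 pts), NPC 0.59 nM-46 µM; confirmation 11 pts. 48 h, CTG luminescence.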

[5] = qHTS of pediatric cancer cell lines to identify multiple opportunities for drug repurposing: Confirmatory screen for SK-N-MC cells (AID 1347111);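 also: cells exposed to compound for 48 h before the readout; nearly all actives have a fitted effect of over 70% in size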; also: potency is read from the fitted curve at half-maximal effect
Procedure, shortened: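 Metabolically active cells were quantified by ATP-dependent luminescence (CellTiter-Glo, 15 min at room temperature) following 48 h treatment. Cells had been plated at 500-1,000 per well and settled for 5 h beforehand.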

[6] = qHTS of pediatric cancer cell lines to identify multiple opportunities for drug repurposing: Confirmatory screen for BT-12 cells (AID 1347112); also: nearly all actives have a fitted effect of over 55% in size
Procedure, shortened: as §1

[7] = qHTS of pediatric cancer cell lines to identify multiple opportunities for drug repurposing: Confirmatory screen for LAN-5 cells (AID 1347113); conditions: outcome: dose series up to 45.9 µM; also: nearly all actives have a fitted effect of over 65% in size
Procedure, shortened: as §1

[8] = qHTS of pediatric cancer cell lines to identify multiple opportunities for drug repurposing: Confirmatory screen for NB-EBc1 cells (AID 1347115);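 also: cells exposed to compound for 48 h before the viability read; nearly all actives have a fitted effect of over 45% in size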; also: potency is read from the fitted curve at half-maximal effect
Procedure, shortened: as §1

[9] = qHTS of pediatric cancer cell lines to identify multiple opportunities for drug repurposing: Confirmatory screen for BT-37 cells (AID 1347117); also: nearly all actives have a fitted effect of over 55% in size; also: potency is read from the fitted curve at half-maximal effect
Procedure, shortened: as §1

[10] = qHTS of pediatric cancer cell lines to identify multiple opportunities for drug repurposing: Confirmatory screen for TC32 cells (AID 1347118);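 also: cells exposed to compound for 48 h before the read; nearly all actives have a fitted effect of over 65% in size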; also: potency is read from the fitted curve at half-maximal effect
Procedure, shortened: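 Luminescent ATP read-out (CellTiter-Glo) of metabolically active TC32 cells after 48 h exposure. Concentration-response curves came from 11-point (MIPE, 0.78 nM–46 µM) or 8-point (NPC, 0.59 nM–46 µM) primary titrations; follow-up used 11 points.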

[11] = qHTS of pediatric cancer cell lines to identify multiple opportunities for drug repurposing: Confirmatory screen for MG 63 (6-TG R) cells (AID 1347119); also: nearly all actives have a fitted effect of over 55% in size
Procedure, shortened: as §1

[12] = qHTS of pediatric cancer cell lines to identify multiple opportunities for drug repurposing: Confirmatory screen for control Hh wild type fibroblast cells (AID 1347121); also: nearly all actives have a fitted effect of over 70% in size
Procedure, shortened: as §1

[13] = qHTS of pediatric cancer cell lines to identify multiple opportunities for drug repurposing: Confirmatory screen for U-2 OS cells (AID 1347122); also: nearly all actives have a fitted effect of over 65% in size; also: potency is read from the fitted curve at half-maximal effect
Procedure, shortened: as §1

[14] = qHTS of pediatric cancer cell lines to identify multiple opportunities for drug repurposing: Confirmatory screen for Rh41 cells (AID 1347123);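 also: 48 h compound exposure; nearly all actives have a fitted effect of over 60% in size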; also: potency is read from the fitted curve at half-maximal effect
Procedure, shortened: as §1

[15] = qHTS of pediatric cancer cell lines to identify multiple opportunities for drug repurposing: Confirmatory screen for RD cells (AID 1347124)
Procedure, shortened: as §1

[16] = qHTS of pediatric cancer cell lines to identify multiple opportunities for drug repurposing: Confirmatory screen for Rh18 cells (AID 1347125); also: nearly all actives have a fitted effect of over 55% in size
Procedure, shortened: as §1

[17] = qHTS of pediatric cancer cell lines to identify multiple opportunities for drug repurposing: Confirmatory screen for Rh30 cells (AID 1347126); also: nearly all actives have a fitted effect of over 55% in size; also: potency is read from the fitted curve at half-maximal effect
Procedure, shortened: as §1

[18] = qHTS of pediatric cancer cell lines to identify multiple opportunities for drug repurposing: Confirmatory screen for DAOY cells (AID 1347114); also: nearly all actives have a fitted effect of over 65% in size
Procedure, shortened: (§2)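 Viability measured as metabolically active cells via CellTiter-Glo luminescence following 48 hours of compound exposure, 11-point dilutions in confirmatory testing. 500-1,000 cells/well plated 5 hours before dosing; controls were DMSO and 2.3 µM bortezomib.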

[19] = qHTS of pediatric cancer cell lines to identify multiple opportunities for drug repurposing: Confirmatory screen for NB1643 cells (AID 1347109); also: nearly all actives have a fitted effect of over 45% in size
Procedure, shortened: as §1

[20] = qHTS of pediatric cancer cell lines to identify multiple opportunities for drug repurposing: Confirmatory screen for SJ-GBM2 cells (AID 1347116); conditions: outcome: dose series up to 45.9 µM; also: nearly all actives have a fitted effect of over 60% in size
Procedure, shortened: as §2

With NNc1ccccc1 the outcome [1] was “inactive”, the outcome [2] was “inactive” and the Potency [3] was “inactive”.
In the case of O=P1(N(CCCl)CCCl)NCCCO1 (centres undefined), the outcome [1] is reported as “inactive”, the outcome [2] is reported as “inactive” and the Potency [3] is reported as “inactive”. For the same compound, the Potency [4] was “inactive”, the Potency [5] was “inactive” and the Potency [6] was “inactive”. For the same compound, the outcome [7] was “inactive”, the Potency [8] was “inactive” and the Potency [9] was “inactive”. The Potency [10] was “inactive”, the outcome [11] was “inactive” and the outcome [12] was “inactive”. For the same compound, the Potency [13] was “inactive”, the Potency [14] was “inactive” and the outcome [15] was “inactive”. The Potency [16] was “inactive” and the Potency [17] was “inactive”.
In the case of [N-]=[N+]=CC(=O)OC[C@H](N)C(=O)O, the outcome [1] is reported as “inactive”, the outcome [2] is reported as “inactive” and the Potency [3] is reported as “inactive”.
In the case of O=C(O)CCCc1ccc(N(CCCl)CCCl)cc1, the outcome [1] is reported as “inactive”, the outcome [2] is reported as “inactive” and the Potency [3] is reported as “inactive”. The Potency [5] was 23.3 µM (active), the Potency [6] was “inactive” and the Potency [18] was “inactive”. The Potency [8] was 9.27 µM (active), the Potency [13] was “inactive” and the Potency [14] was “inactive”. For the same compound, the outcome [15] was “inactive”, the Potency [16] was “inactive” and the Potency [17] was “inactive”.
With CCC(CC)(CNC(=O)CCCO)c1cccc(OC)c1 the outcome [1] was “inactive”, the outcome [2] was “inactive” and the Potency [3] was “inactive”.
With CCOP(=S)(OCC)Oc1ccc2c(C)c(Cl)c(=O)oc2c1 the outcome [1] was “inactive”, the outcome [2] was “inactive” and the Potency [3] was “inactive”. The Potency [19] was “inactive”, the Potency [4] was “inactive” and the Potency [6] was “inactive”. The Potency [18] was “inactive”, the Potency [8] was “inactive” and the outcome [20] was “inactive”. For the same compound, the outcome [11] was “inactive”, the Potency [13] was “inactive” and the Potency [14] was “inactive”. For the same compound, the outcome [15] was “inactive”, the Potency [16] was “inactive” and the Potency [17] was “inactive”.
With C[C@]12CCC(=O)C=C1CC[C@@H]1[C@@H]2CC[C@@]2(C)[C@H]1CC[C@]2(C)O the outcome [1] was “inactive”, the outcome [2] was “inactive” and the Potency [19] was “inactive”. For the same compound, the Potency [4] was “inactive”, the Potency [6] was “inactive” and the outcome [7] was “inactive”. For the same compound, the Potency [8] was “inactive”, the outcome [20] was “inactive” and the Potency [9] was “inactive”. For the same compound, the outcome [12] was “inactive”, the Potency [14] was 18.5 µM (active) and the outcome [15] was “inactive”. The Potency [16] was “inactive” and the Potency [17] was “inactive”.
In the case of COP(=S)(OC)Oc1cc(Cl)c(Cl)cc1Cl, the outcome [1] is reported as “inactive”, the outcome [2] is reported as “inactive” and the Potency [3] is reported as “inactive”.
In the case of CC(NC(C)(C)C)C(=O)c1cccc(Cl)c1 (centres undefined), the outcome [1] is reported as “inactive”, the outcome [2] is reported as “inactive” and the Potency [3] is reported as “inactive”. For the same compound, the Potency [5] was 3.29 µM (active), the Potency [6] was “inactive” and the Potency [9] was 23.3 µM (active). The Potency [10] was 2.93 µM (active), the outcome [11] was “inactive” and the outcome [12] was “inactive”. For the same compound, the Potency [13] was 4.14 µM (active), the Potency [14] was 4.65 µM (active) and the Potency [16] was “inactive”.
For CCCCC/C=C\C/C=C\C/C=C\C/C=C\CCCC(=O)NCC(=O)O, the outcome [1] was “inactive”, the outcome [2] was “inactive” and the Potency [3] was “inactive”.
For Oc1ccc(Cl)cc1, the outcome [1] was “inactive”, the outcome [2] was “inactive” and the Potency [3] was “inactive”.
In the case of CCc1cc2c(s1)-n1c(C)nnc1CN=C2c1ccccc1Cl, the outcome [1] is reported as “inactive”, the outcome [2] is reported as “inactive” and the Potency [3] is reported as “inactive”.
With CC(=O)NC1CCSC1=O (centres undefined) the outcome [1] was “inactive”, the outcome [2] was “inactive” and the Potency [3] was “inactive”.
For CCCCCCC(=O)CCCCCC/C=C/C[C@@H](O)[C@H](O)[C@@](N)(CO)C(=O)O, the outcome [1] was “inactive”, the outcome [2] was “inactive” and the Potency [3] was “inactive”.
For CCN(CCO)CCn1c(Cc2ccccc2)nc2c1c(=O)n(C)c(=O)n2C, the outcome [1] was “inactive”, the outcome [2] was “inactive” and the Potency [3] was “inactive”.
For C[C@]12CC[C@H]3[C@@H](CC[C@@]45O[C@H]4C(O)=C(C#N)C[C@]35C)[C@H]1CC[C@H]2O, the outcome [1] was “inactive” and the Potency [3] was 20.9 µM (active).
In the case of C[C@]12CC[C@@H]3c4ccc(OC(=O)N(CCCl)CCCl)cc4CC[C@H]3[C@@H]1CC[C@@H]2O, the outcome [1] is reported as “inactive”, the outcome [2] is reported as “inactive” and the Potency [3] is reported as “inactive”.
In the case of CC(C)(C)NCC(O)c1ccccc1Cl (centres undefined), the outcome [1] is reported as “inactive”, the outcome [2] is reported as “inactive” and the Potency [3] is reported as “inactive”.
For Clc1ccccc1N1CCNCC1, the outcome [1] was “inactive”, the outcome [2] was “inactive” and the Potency [3] was “inactive”.
With CCCCCCCCCC(=O)O[C@H]1CC[C@H]2[C@@H]3CCC4=CC(=O)CC[C@@H]4[C@H]3CC[C@]12C the outcome [1] was “inactive”, the outcome [2] was “inactive” and the Potency [3] was “inactive”.
For O=c1[nH]oc2c1CCNC2, the outcome [1] was “inactive”, the outcome [2] was “inactive” and the Potency [3] was “inactive”.
With C[N+]1(CCF)[C@@H]2CC[C@H]1CC(OC(=O)C(O)(c1ccccc1)c1ccccc1)C2 (some centres undefined) the outcome [1] was “inactive”, the outcome [2] was “inactive” and the Potency [3] was “inactive”.
In the case of O=C(N/N=C/c1ccc([N+](=O)[O-])o1)c1cc([N+](=O)[O-])cc([N+](=O)[O-])c1O, the outcome [1] is reported as “inactive”, the outcome [2] is reported as “inactive” and the Potency [19] is reported as “inactive”. For the same compound, the Potency [4] was “inactive”, the Potency [5] was 10.4 µM (active) and the Potency [6] was “inactive”. For the same compound, the outcome [7] was “inactive”, the Potency [18] was “inactive” and the outcome [20] was “inactive”. For the same compound, the Potency [9] was “inactive”, the outcome [12] was “inactive” and the Potency [13] was “inactive”. The Potency [14] was “inactive”, the outcome [15] was “inactive” and the Potency [16] was “inactive”. The Potency [17] was “inactive”.
With CCCN(CCC)C(=O)Cc1c(-c2ccc(Cl)cc2)nc2ccc(Cl)cn12 the outcome [1] was “inactive”, the outcome [2] was “inactive” and the Potency [19] was “inactive”. The Potency [4] was 10.4 µM (active), the Potency [6] was “inactive” and the outcome [7] was “inactive”. The Potency [8] was “inactive”, the outcome [20] was “inactive” and the Potency [9] was “inactive”. The outcome [11] was “inactive”, the outcome [12] was “inactive” and the Potency [14] was 18.5 µM (active). The outcome [15] was “inactive”, the Potency [16] was “inactive” and the Potency [17] was 7.37 µM (active).
For C#CC(O)(C=CCl)CC (centres undefined), the outcome [1] was “inactive”, the outcome [2] was “inactive” and the Potency [3] was “inactive”.
